From PubChem BioAssay (Tox21)
Records with an inconclusive call do not appear. Calls of active or inactive are those of the source. Unless noted, the call rests on the fitted dose curve; in most records, active means well fitted curve in the direction sought with a large enough effect in the repeat runs; inconclusive means weak or mixed curves; inactive means no such curve, though single readings can be large; an effect the other way counts as inactive or inconclusive.

Legend:
[1] = A CellTox Green Cytotoxicity Assay to monitor cytotoxicity in HepG2 cells - 0 hour (AID 1224882); further: nearly all actives have a fitted effect of over 35% in size
Procedure, shortened: (§1)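 HepG2 cells, 600/well, preincubated 5 h with CellTox Green dye, then exposed to Tox21 compounds in DMSO at 37 C for up to 40 h. Dead-cell DNA fluorescence read at the indicated time point.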

[2] = A CellTox Green Cytotoxicity Assay to monitor cytotoxicity in HepG2 cells - 32 hour (AID 1224883); further: nearly all actives have a fitted effect of over 50% in size
Procedure, shortened: as §1

[3] = A CellTox Green Cytotoxicity Assay to monitor cytotoxicity in HEK293 cells - 8 hour (AID 1224884); further: nearly all actives have a fitted effect of over 35% in size
Procedure, shortened: (§2)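 HEK293 cells, 600/well, were preincubated 5 hours and then exposed to compounds at 37 C for up to 40 hours. A cell-impermeant cyanine dye staining dead-cell DNA was read by fluorescence at 0, 8, 16, 24, 32 and 40 h time points.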

[4] = qHTS RealTime-Glo MT Cell Viability Assay in HepG2 cells - 16 hour (AID 1224885); further: nearly all actives have a fitted effect of over 50% in size
Procedure, shortened: (§3)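 Tox21 10K library screened in qHTS format on HepG2 cells carrying RealTime-Glo reagents. Compounds were added after a 5 h preincubation, and the luminescent signal from continuous culture was measured repeatedly during 40 h treatment.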

[5] = qHTS RealTime-Glo MT Cell Viability Assay in HEK293 cells - 24 hour (AID 1224886); further: top concentration of the series differs between compounds; nearly all actives have a fitted effect of over 50% in size
Procedure, shortened: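 Luminescence generated by NanoLuc from substrate produced by living HEK293 cells served as the viability signal. Each value reflects the reading at its stated time point during continuous 40 h compound exposure at 37 C.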

[6] = qHTS RealTime-Glo MT Cell Viability Assay in HEK293 cells - 8 hour (AID 1224887); further: top concentration of the series differs between compounds; nearly all actives have a fitted effect of over 50% in size
Procedure, shortened: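 600 cells/well were plated with the nonlytic NanoLuc/prosubstrate reagent, pre-incubated 5 h, then given 23 nL of compound in DMSO. Incubation at 37 C for 40 h, with luminescence from viable-cell-reduced substrate read repeatedly from 0 h.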

[7] = A CellTox Green Cytotoxicity Assay to monitor cytotoxicity in HEK293 cells - 16 hour (AID 1224888); further: nearly all actives have a fitted effect of over 35% in size
Procedure, shortened: as §2

[8] = qHTS RealTime-Glo MT Cell Viability Assay in HepG2 cells - 0 hour (AID 1224889); further: nearly all actives have a fitted effect of over 50% in size
Procedure, shortened: as §3

[9] = A CellTox Green Cytotoxicity Assay to monitor cytotoxicity in HepG2 cells - 8 hour (AID 1224890); further: nearly all actives have a fitted effect of over 45% in size
Procedure, shortened: as §1

[10] = qHTS assay to identify small molecule antagonists of the estrogen receptor alpha (ER-alpha) signaling pathway using the BG1 cell line in the presence of 0.1 nM 17-beta-estradiol - cell viability counter screen (AID 1259241); further: nearly all actives have a fitted effect of over 40% in size
Procedure, shortened: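 Following 5 days in phenol red-free medium with charcoal-stripped serum, VM7Luc4E2 cells received test compounds alongside 0.1 nM 17beta-estradiol (final) at 37C for 22 hr. Live cells were then quantified via protease-substrate fluorescence.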

[11] = qHTS assay to identify small molecule antagonists of the androgen receptor (AR) signaling pathway using the MDA cell line in the presence of 0.5 nM R1881 - cell viability counter screen (AID 1259242); further: nearly all actives have a fitted effect of over 45% in size
Procedure, shortened: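 MDA-kb2 cells (MMTV-luciferase, AR/GR responsive) were treated with compounds plus 0.5 nM R1881 (final) for 16 hr at 37C, 0% CO2. Viability was then read in the same wells as live-cell protease fluorescence (CellTiter-Fluor, 30 min).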

[12] = qHTS assay to identify small molecule phospholipidosis (PLD) inducers (AID 1259344; active means well fitted curve in the direction sought with a large enough effect; an effect the other way counts as inactive or inconclusive)
Procedure, shortened: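 Fluorescent phospholipid staining (LipidTOX Red) measured by automated microscopy in fixed HepG2 cells after 24 h treatment; nuclei counterstained with Hoechst 33342; amiodarone as reference inducer.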

[13] = qHTS assay to identify small molecule HDAC inhibitors (AID 1259364); further: top concentration of the series differs between compounds; nearly all actives have a fitted effect of over 45% in size
Procedure, shortened: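 Wild-type HCT-116 cells, plated overnight at 37 C, exposed to compounds 2 hr at 37 C; luminogenic HDAC-Glo substrate then added 30 min at room temperature. Luminescence reports relative endogenous class I/II HDAC activity.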

[14] = qHTS assay to identify small molecule HDAC inhibitors - cell viability counter screen (AID 1259365)
Procedure, shortened: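 HCT-116 wild-type, overnight attachment; 2hr drug exposure, 37C; CellTiter-Glo luminescent ATP readout after 30min RT.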

[15] = qHTS assay to identify small molecule agonists of the sonic hedgehog signaling (Shh) pathway - cell viability counter screen (AID 1259366); further: nearly all actives have a fitted effect of over 50% in size
Procedure, shortened: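 Compounds in DMSO were pin-transferred onto 3T3 Gli1-Luc cells that had settled 4hr; plates then stood 24hr at 37C and 5% CO2. One hour before the end, CellTiter-Fluor was added and fluorescence recorded.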

[16] = qHTS assay to identify small molecule antagonists of the sonic hedgehog signaling (Shh) pathway - cell viability counter screen (AID 1259367); further: nearly all actives have a fitted effect of over 55% in size
Procedure, shortened: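 Using CellTiter-Fluor, viability of Gli1-Luc reporter 3T3 cells is read by fluorescence in the wells used for the Shh luciferase assay. Treatment lasts 23 hr with conditioned medium, then reagent 1 hr at 37C.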

[17] = qHTS assay to identify small molecule antagonists of the sonic hedgehog signaling (Shh) pathway (AID 1259369; calls by dose curve; further: nearly all actives have a fitted effect of over 45% in size)
Procedure, shortened: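 NIH/3T3-derived Gli1-Luc reporter cells plated 4 h, dosed with compound, then stimulated with conditioned medium for 24 h at 37 C. Firefly luciferase luminescence read after 30 min with detection reagent at room temperature.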

[18] = qHTS assay to identify small molecule agonists of the sonic hedgehog signaling (Shh) pathway (AID 1259368; calls by dose curve;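 further: NIH/3T3-derived 3T3Gli1-Luc cells carrying a stable Gli1-driven firefly luciferase reporter; series mostly up to about 92 µM; nearly all actives have a fitted effect of over 15% in size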)
Procedure, shortened: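 NIH/3T3-derived 3T3Gli1-Luc cells with stably integrated Gli1-driven firefly luciferase, 2,000 cells/well, compounds added after 4 hr. Incubated 24 hr at 37C, 5% CO2; luminescence read after 30 min with luciferase reagent at room temperature.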

[19] = biological target: Androgen receptor (Homo sapiens) (UniProt P10275); assay: qHTS assay to identify small molecule antagonists of the androgen receptor (AR) signaling pathway using the MDA cell line in the presence of 0.5 nM R1881 (AID 1259243); further: nearly all actives have a fitted effect of over 50% in size
Sequence of Androgen receptor (Homo sapiens) (P10275 whole entry, looked up): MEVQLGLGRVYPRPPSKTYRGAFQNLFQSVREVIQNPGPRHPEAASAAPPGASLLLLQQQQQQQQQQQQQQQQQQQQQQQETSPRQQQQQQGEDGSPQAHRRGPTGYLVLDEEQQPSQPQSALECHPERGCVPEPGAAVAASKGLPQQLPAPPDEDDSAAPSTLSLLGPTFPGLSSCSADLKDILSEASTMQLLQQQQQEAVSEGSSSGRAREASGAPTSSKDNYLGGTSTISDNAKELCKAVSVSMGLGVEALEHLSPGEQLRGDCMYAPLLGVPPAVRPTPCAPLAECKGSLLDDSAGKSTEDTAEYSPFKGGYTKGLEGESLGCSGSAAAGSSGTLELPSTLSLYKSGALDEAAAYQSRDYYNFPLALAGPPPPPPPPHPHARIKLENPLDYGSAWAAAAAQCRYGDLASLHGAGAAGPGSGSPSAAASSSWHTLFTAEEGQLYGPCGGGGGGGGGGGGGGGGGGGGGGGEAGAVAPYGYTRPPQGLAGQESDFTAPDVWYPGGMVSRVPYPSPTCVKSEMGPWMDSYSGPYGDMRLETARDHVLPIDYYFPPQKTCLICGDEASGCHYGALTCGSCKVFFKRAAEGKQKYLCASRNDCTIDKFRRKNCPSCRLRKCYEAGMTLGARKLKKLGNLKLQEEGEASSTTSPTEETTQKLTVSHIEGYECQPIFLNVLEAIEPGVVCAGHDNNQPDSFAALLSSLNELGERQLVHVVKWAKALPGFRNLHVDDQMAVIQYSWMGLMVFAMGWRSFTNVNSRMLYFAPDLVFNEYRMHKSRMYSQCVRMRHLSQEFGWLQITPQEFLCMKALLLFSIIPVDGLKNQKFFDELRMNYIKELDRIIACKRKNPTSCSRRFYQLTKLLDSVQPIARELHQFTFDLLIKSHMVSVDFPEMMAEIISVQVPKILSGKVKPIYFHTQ
Procedure, shortened: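 MDA-kb2 cells (MMTV-luciferase, responsive to AR and GR) at 3,000/well, rested 5 h at 37C, 0% CO2, then given compounds plus 0.5 nM R1881 (final) for 16 hr. Luciferase read with ONE-Glo after 30 min at room temperature.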

[20] = biological target: Estrogen receptor (Homo sapiens) (UniProt P03372); assay: qHTS assay to identify small molecule antagonists of the estrogen receptor alpha (ER-alpha) signaling pathway using the BG1 cell line in the presence of 0.1 nM 17-beta-estradiol (AID 1259244); further: nearly all actives have a fitted effect of over 50% in size
Sequence of Estrogen receptor (Homo sapiens) (P03372 whole entry, looked up): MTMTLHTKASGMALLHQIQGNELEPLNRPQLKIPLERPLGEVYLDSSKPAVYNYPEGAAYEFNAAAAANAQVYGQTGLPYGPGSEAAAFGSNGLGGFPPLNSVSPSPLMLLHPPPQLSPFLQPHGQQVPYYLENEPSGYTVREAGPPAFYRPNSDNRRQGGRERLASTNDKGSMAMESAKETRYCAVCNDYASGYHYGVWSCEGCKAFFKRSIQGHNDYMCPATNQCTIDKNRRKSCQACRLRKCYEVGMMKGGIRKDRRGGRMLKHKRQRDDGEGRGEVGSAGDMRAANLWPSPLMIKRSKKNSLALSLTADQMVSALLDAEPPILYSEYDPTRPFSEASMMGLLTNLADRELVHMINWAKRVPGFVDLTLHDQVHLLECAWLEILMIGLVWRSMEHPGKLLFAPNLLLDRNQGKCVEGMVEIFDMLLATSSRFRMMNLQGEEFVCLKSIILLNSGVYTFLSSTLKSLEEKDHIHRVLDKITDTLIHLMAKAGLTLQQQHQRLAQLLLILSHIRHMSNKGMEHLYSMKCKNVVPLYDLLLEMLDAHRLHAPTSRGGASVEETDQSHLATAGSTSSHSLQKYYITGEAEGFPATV
Procedure, shortened: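 VM7Luc4E2 cells (endogenous full-length ER-alpha, 4×ERE-luciferase), kept 5 days in phenol red-free, charcoal-stripped FBS medium; 4,000 cells/well. Compounds added with 0.1 nM (final) 17beta-estradiol, 22 hr at 37C; luminescence read with ONE-Glo after 30 min.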

Measured: Potency

CCCN(CCC)C(=O)C(CCC(=O)O)NC(=O)c1ccccc1 (configuration not stated)
inactive: [1] | [2] | [3] | [4] | [5] | [6] | [7] | [8] | [9] | [10] | [11] | [12] | [13] | [14] | [15] | [16] | [17]

NS(=O)(=O)c1cc(-c2nn[nH]n2)c(NCc2cccs2)cc1Cl
inactive: [1] | [2] | [3] | [4] | [5] | [6] | [7] | [8] | [9] | [10] | [11] | [12] | [13] | [14] | [15] | [16] | [18] | [17]

CC(C)Nc1nc(N)nc(Cl)n1
inactive: [1] | [2] | [3] | [4] | [5] | [6] | [7] | [8] | [9] | [10] | [11] | [13] | [14] | [15] | [16] | [18]

Cc1ncc(CO)c(CN)c1O
inactive: [1] | [2] | [3] | [4] | [5] | [6] | [8] | [9] | [10] | [11] | [19] | [20] | [12] | [13] | [14] | [15] | [16] | [18] | [17]

O=Cc1ccc(F)c(Br)c1
inactive: [1] | [2] | [3] | [4] | [5] | [6] | [7] | [8] | [9] | [10] | [11] | [13] | [14] | [15] | [16] | [18] | [17]

OCCN1CCN(CCO)CC1
inactive: [1] | [2] | [3] | [4] | [5] | [6] | [7] | [8] | [9] | [10] | [11] | [13] | [14] | [15] | [16] | [18] | [17]

O=CCCc1ccccc1
inactive: [1] | [2] | [3] | [4] | [5] | [6] | [7] | [8] | [9] | [10] | [11] | [13] | [14] | [15] | [16] | [17]

CCC(=O)O[C@]1(C(=O)SCF)[C@H](C)C[C@H]2[C@@H]3C[C@H](F)C4=CC(=O)C=C[C@]4(C)[C@@]3(F)[C@@H](O)C[C@@]21C
inactive: [1] | [2] | [3] | [4] | [5] | [6] | [7] | [8] | [9] | [10] | [11] | [12] | [13] | [14] | [15] | [16] | [18] | [17]

Cc1cccc(C)c1NC(=O)CN1CCCCCC1
inactive: [1] | [2] | [3] | [4] | [5] | [6] | [8] | [9] | [10] | [11] | [20] | [12] | [13] | [14] | [15] | [16] | [18] | [17]

CC(=O)Nc1ccc(C)c(Cl)c1
inactive: [1] | [2] | [3] | [4] | [5] | [7] | [8] | [9] | [10] | [11] | [13] | [14] | [15] | [16] | [18] | [17]

CC(C)(CO)[C@@H](O)C(=O)NCCC(=O)O
inactive: [1] | [2] | [3] | [4] | [5] | [7] | [8] | [9] | [10] | [11] | [20] | [12] | [13] | [14] | [15] | [16] | [18] | [17]

CN1CCN(N)CC1
inactive: [1] | [2] | [3] | [4] | [5] | [7] | [8] | [9] | [10] | [11] | [19] | [20] | [13] | [14] | [15] | [16] | [17]

FC(F)(F)C(F)(F)C(F)(F)C(F)(F)C(F)(F)C(F)(F)C(F)(F)C(F)(F)Br
inactive: [1] | [2] | [3] | [4] | [6] | [7] | [8] | [9] | [10] | [11] | [20] | [12] | [13] | [14] | [15] | [16] | [18] | [17]

CC(C)c1ccccc1
inactive: [1] | [2] | [3] | [4] | [5] | [7] | [8] | [9] | [10] | [11] | [19] | [20] | [13] | [14] | [15] | [16] | [18]
